# S1P2 ag – S1P2 receptor agonists, primary screen, cell-based | Sphingosine 1-phosphate receptor 2 (Homo sapiens), O95136 | S1P2-expressing cell line, agonist reporter read-out | activation, % at 4.5 µM | hit rate 0.46% among 97,000; in the data active = activation above about 16%;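 also: 0% = vehicle low control and 100% = maximal reference agonist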
# GALR2 ag – GALR2 receptor agonists, primary screen, cell-based. Galanin receptor type 2 (Homo sapiens), O43603. GALR2-expressing cells, agonist activation read-out. activation, % (concentration not given with the values). hit rate 0.48% among 140,000; in the data active = activation above about 5%, passing the limit was not always enough;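 also: 0% = vehicle buffer wells and 100% = reference agonist at full effect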
# S1P2 blocker – human S1P2 receptor antagonists, primary screen, cell-based. cell-based S1P2 antagonist assay, inhibition at 5 uM. inhibition, % at 5 µM. Sphingosine 1-phosphate receptor 2 (Homo sapiens), O95136. hit rate 0.21% among 97,000; in the data active = inhibition above about 45%;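 also: CRE beta-lactamase reporter cells expressing human S1P2 stimulated with S1P; 0% = agonist at EC80 alone and 100% = agonist plus reference antagonist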
# GALR2 blocker – GALR2 antagonists in receptor-expressing cells, primary screen | Galanin receptor type 2 (Homo sapiens), O43603 | inhibition, % at 4 µM | AID 828, 2007 | antagonist mode | hit rate 0.39% among 140,000; in the data active = inhibition above about 27%;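 also: cells stimulated with galanin 1-16 at roughly its EC80; 0% = agonist challenge control and 100% = basal control without agonist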
# DAT uptake mod – changed hDAT dopamine uptake under cocaine IC80, either direction, primary screen, cocaine antagonist project, cell-based, LLC-PK1 hDAT, [14C]-dopamine uptake, MLSMR | Sodium-dependent dopamine transporter (Homo sapiens), Q01959 | hit rate 1.3% among 110,000 | AID 449768, 2010 | B-score at 10 µM | LLC-PK1 hDAT cells, [14C]-dopamine uptake with cocaine IC80; actives deviate in either direction;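 active = Z score or B-score, a plate-position-corrected score, falls beyond the plate's 99.7% confidence bounds, in either direction; inactive = both scores lie inside the 99.7% bounds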;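 also: scored against the spread of the other compound wells on the same plate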
# Target sequence (Q01959 whole entry, looked up): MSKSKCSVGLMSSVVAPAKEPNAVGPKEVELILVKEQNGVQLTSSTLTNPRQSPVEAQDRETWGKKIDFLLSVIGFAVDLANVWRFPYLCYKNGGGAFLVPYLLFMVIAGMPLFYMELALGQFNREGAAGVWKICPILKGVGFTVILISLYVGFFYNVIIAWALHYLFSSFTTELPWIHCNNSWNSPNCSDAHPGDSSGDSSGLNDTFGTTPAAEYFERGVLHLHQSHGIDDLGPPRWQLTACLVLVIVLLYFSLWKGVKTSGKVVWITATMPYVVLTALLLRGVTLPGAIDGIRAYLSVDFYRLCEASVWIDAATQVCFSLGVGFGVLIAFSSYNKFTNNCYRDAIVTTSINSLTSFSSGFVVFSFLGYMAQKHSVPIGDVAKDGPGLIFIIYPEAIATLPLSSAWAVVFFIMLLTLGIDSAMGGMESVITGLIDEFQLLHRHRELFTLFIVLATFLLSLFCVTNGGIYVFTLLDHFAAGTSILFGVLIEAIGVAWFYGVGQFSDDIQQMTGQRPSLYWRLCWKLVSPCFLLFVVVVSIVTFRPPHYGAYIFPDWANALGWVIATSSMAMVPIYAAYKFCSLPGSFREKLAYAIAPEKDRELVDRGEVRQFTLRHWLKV
# The depositor's hits bear a star; x = no result given. Most compounds without a hit are left out; they make up all but 2.1% or so of the library.
SMILES,S1P2 ag,GALR2 ag,S1P2 blocker,GALR2 blocker,DAT uptake mod
CCn1c(/C=C/c2c(C)[nH]c3ccccc23)nc2ccccc2c1=O,x,7.3*,x,7.1,x
Cc1cc(=O)n2nc(-c3ccccc3)sc2c1C#N,x,0.1,x,3.9,2.5*
COC(=O)/C(=C/Nc1ccccc1)[N+](=O)[O-],-4.1,-2.2,14.5,7.7,0.0239
C#CCn1cc(C=C2C(=O)c3ccccc3C2=O)c2ccccc21,x,-0.6,x,-10.0,x
Cn1cccc1/C=N/n1cnnc1,-0.4,-3.2,14.5,1.6,2.76*
CCOc1ccc(OCC)c(NC(=O)CSc2nc3c(c(=O)n(C)c(=O)n3C)n2CC)c1,4.1,-1.8,-18.3,-1.4,-0.521
COCCN(C(=S)Nc1ccccc1OC)C(C)c1cccs1 (configuration not stated),x,-0.1,x,-5.8,x
Cc1ccc(-c2cc(C(F)(F)F)c(C#N)c(SCCC#N)n2)o1,17.3*,7.0,-26.6,-6.9,-0.137
COC(=O)c1[nH]c2ccc(C)cc2c1NC(=O)CN1CCN(C(=O)c2ccccc2)CC1,-3.6,0.8,3.9,-8.8,2.66*
OCCn1c(CSc2nnc(-c3ccco3)n2-c2ccccc2)nc2ccc(Cl)cc21,33.6*,-0.3,-23.4,-21.3,2.18
Cc1ccccc1C(=O)c1cccn1CC(=O)NCCN1CCN(c2cccc(C)c2C)CC1,-4.0,2.3,-7.5,-13.9,1.68
COc1ccc(CCNC(=O)c2cc3sc(Cl)cc3n2C)cc1OC,-5.4,-1.0,13.8,2.4,2.29*
CCc1ccc(N2C(=O)CC(N3CCC(C(=O)OC)CC3)C2=O)cc1 (configuration not stated),27.2*,-1.9,-6.1,4.9,-1.12
Cc1cc(C)n(-c2nc(NCC3CCCO3)c3c4c(sc3n2)COC(C)(C)C4)n1 (configuration not stated),-3.0,0.2,-41.1,-2.5,2.14
Cc1ccc2nc(/C(C#N)=C\c3ccc([N+](=O)[O-])o3)[nH]c2c1,-7.0,-1.9,31.9,21.9,0.00647
CCCN1CCC(NC(=O)Nc2ccc(OC)c(OC)c2)CC1,35.0*,0.2,-2.4,-10.4,0.372
Cc1cc(=O)oc2cc(OC(=O)CCCCCN3C(=O)c4ccccc4C3=O)ccc12,x,-0.1,x,-19.2,x
Cc1csc(SCC(=O)Nc2sc3c(c2C#N)CCC3)n1,-3.4,-1.1,-24.2,3.7,0.179
O=C(N/N=C/c1ccc(O)cc1O)/C(=C/c1ccccc1)CCO,x,-1.6,x,10.0,x
Cc1nnc(NC(=O)c2cccc(NC(=O)C(C)C)c2)s1,-11.7,-3.2,9.1,2.6,-7*
COc1ccc(OC)c(NC(=O)C(CCS(C)(=O)=O)NC(C)=O)c1 (configuration not stated),x,x,x,x,4.26*
Fc1cc(Br)ccc1Nc1nc2ccccc2n2nnnc12,x,6.1*,x,6.5,-0.463
COCCNC(=S)N1CCOCC1,x,-0.8,x,2.0,x
Cc1cc(OCC(=O)NCc2nc(-c3ccccc3)no2)c(C)cc1Br,-2.6,-2.3,2.4,9.9,-0.427
Cc1cc(C)cc(NC(=O)CSc2nnc(Cc3cccn3C)n2-c2ccc(F)cc2)c1,-3.4,-0.9,-1.4,15.8,2.59*
SMILES,S1P2 ag,GALR2 ag,S1P2 blocker,GALR2 blocker,DAT uptake mod
CCCCNC(=O)C(c1ccc(OCC(=O)OC)c(C(=O)OC)c1)N(CCc1c[nH]c2ccccc12)C(=O)CCCCCN1C(=O)NC(c2ccc(-c3ccccc3)cc2)C(C(=O)OCc2ccccc2)=C1C (configuration not stated),x,x,x,x,-0.569
CCCCNC(=O)COC(=O)c1cc(C)nc2ccccc12,-3.3,-1.1,-1.6,-6.6,1.39
CC(=O)NC1(C(F)(F)F)C(=O)NC(C)=C1C#N (configuration not stated),-4.0,-1.1,-8.3,-6.9,0.0501
CC(C)COC(=O)N1CC(O)CC1C(=O)O (configuration not stated),x,-1.1,x,6.5,-0.153
CC(=O)Nc1ccc(NC(=O)/C(Cl)=C/c2ccccc2)cc1,35.3*,-0.3,5.6,2.4,-0.148
COc1cccc(C(=O)N(Cc2ccc(N(C)C)cc2)C2CCS(=O)(=O)C2)c1 (configuration not stated),-3.8,-1.4,14.3,-7.0,2.61*
CCOC(=O)c1sc(C)c(C(=O)NC2CCCCC2)c1N,-7.0,-2.1,18.5,1.0,-2.75*
O=C(c1ccccc1)c1ccc(CN2C(=O)c3ccccc3C2=O)o1,-0.9,-1.9,-18.5,3.2,3.41*

# From PubChem
